# According to the supplement of paper PMC8728848:
# About 410 targets per protein were measured; listed, in parts, are those with the strongest signals and a random draw of the rest.
# Tests used:
# Experiment in all cases: glycan array binding signal (z-score within array); higher = stronger binding
# Settings in all cases: glycan notation: IUPAC condensed, linker removed
# Gal3S6S(b1-4)GlcNAc6S = system: Gal3S6S(b1-4)GlcNAc6S
# How it was run: (§1)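 Glycan array data were curated from 3228 arrays in the Consortium for Functional Glycomics database and kept only where the protein sequence was available. Glycan names were converted to IUPAC-condensed notation, and columns mapping to the same glycan were averaged. The binding signal is a within-array Z-score, averaged across arrays of the same protein sequence at different concentrations or buffers and across linkers. Negative Z-scores can be read as non-binding.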
# Gal6S(b1-4)GlcNAc6S = system: Gal6S(b1-4)GlcNAc6S
# How it was run: as §1
# Gal4S6S(b1-4)GlcNAc = system: Gal4S6S(b1-4)GlcNAc
# How it was run: as §1
# Gal3S4S(b1-4)GlcNAc = system: Gal3S4S(b1-4)GlcNAc
# How it was run: as §1
# Gal6P(b1-4)GlcNAc = system: Gal6P(b1-4)GlcNAc
# How it was run: as §1
# Gal6S(b1-3)GlcNAc6S = system: Gal6S(b1-3)GlcNAc6S
# How it was run: as §1
# Gal6S(b1-3)GlcNAc = system: Gal6S(b1-3)GlcNAc
# How it was run: as §1
# Gal6S(b1-4)Glc6S = system: Gal6S(b1-4)Glc6S
# How it was run: as §1
# Gal6S(b1-4)Glc = system: Gal6S(b1-4)Glc
# How it was run: as §1
# Gal6S(b1-4)GlcNAc = system: Gal6S(b1-4)GlcNAc
# How it was run: as §1
substance,measurement,setting,value
LcI (Legionella pneumophila),glycan array binding signal (z-score),Gal3S6S(b1-4)GlcNAc6S,-0.439
"Wza (Escherichia coli), P0A930",glycan array binding signal (z-score),Gal6S(b1-4)GlcNAc6S,0.571
"SiiE (Salmonella typhimurium), A0A0H3NVH0",glycan array binding signal (z-score),Gal4S6S(b1-4)GlcNAc,-0.799
Epa22,glycan array binding signal (z-score),Gal3S4S(b1-4)GlcNAc,-0.476
same,glycan array binding signal (z-score),Gal6P(b1-4)GlcNAc,-0.491
same,glycan array binding signal (z-score),Gal6S(b1-3)GlcNAc6S,2.55
same,glycan array binding signal (z-score),Gal6S(b1-3)GlcNAc,1.89
same,glycan array binding signal (z-score),Gal6S(b1-4)Glc6S,7.08
same,glycan array binding signal (z-score),Gal6S(b1-4)GlcNAc6S,12.6
same,glycan array binding signal (z-score),Gal6S(b1-4)Glc,1.51
AgI/II Vhelical-GFP (Streptococcus mutans),glycan array binding signal (z-score),Gal3S6S(b1-4)GlcNAc6S,1.08
same,glycan array binding signal (z-score),Gal6S(b1-4)GlcNAc6S,2.17
AgI/IIC123-GFP (Streptococcus mutans),glycan array binding signal (z-score),Gal3S4S(b1-4)GlcNAc,-0.466
"SpGH101 (Streptococcus pneumoniae), Q8DR60",glycan array binding signal (z-score),Gal6S(b1-3)GlcNAc,-0.229
"BambL (Burhholderia ambifaria), Q0B4G1",glycan array binding signal (z-score),Gal6S(b1-4)GlcNAc,-0.314
